# “And” between values parts separate entries of the source, which are not always exact repeats. Identical values can stand only once. In all, about 350,000 compounds went through this assay and about 9,900 (2.8%) were called active. About 15% were inconclusive and are not listed. The call rests on the fitted dose curve; in most records, active means well fitted activation curve with a large enough effect; inconclusive means small, poorly fitted or top-dose-only effect; inactive means no such curve, though single readings can be large or run the other way. The entries come from a sample that favours actives as a whole. A call without a number means that no potency is given here.
# Assay: A quantitative high throughput screen for small molecules that induce DNA re-replication in MCF 10a normal breast cells. Further: nearly all actives have a fitted effect of over 50% in size.
# Conditions: MCF 10A DNA re-replication, Hoechst nuclear intensity, 48 h; series mostly up to 46.1 µM
# Potency means the concentration at half of the fitted maximal effect.
row,SMILES,Potency
1,CC(=O)N(O)CCCCCNC(=O)CCC(=O)N(O)CCCCCNC(=O)CCC(=O)N(O)CCCCCNC(=O)CCC(=O)O,inactive
2,Cc1oc2c(F)c(F)c(F)c(F)c2c1S(=O)(=O)Nc1cccc(C(F)(F)F)c1,16.4 µM (active)
3,COC(=O)c1ccc2c(=O)n(CC3CCCO3)c(=S)[nH]c2c1 (centres undefined),23.1 µM (active)
4,CCOC(=O)c1sc(NC(=O)CSc2ncccn2)c(C#N)c1C,14.6 µM (active)
5,Cc1ccc(OCCNC(=O)CN2C(=O)NC3(CCCC3)C2=O)cc1,inactive
6,CC(C)(C)OC(=O)NCCCCCNC(=O)c1[nH]cnc1C(=O)Nc1nccs1,inactive
7,CCN(C[C@H]1N[C@@](CC)(C(=O)OC)[C@H]2C(=O)N(Cc3ccccc3)C(=O)[C@@H]12)S(=O)(=O)c1ccc(C(F)(F)F)cc1,inactive
8,COc1ccc(NC(=O)COC(=O)c2n[nH]c3ccccc23)c(OC)c1,inactive
9,CC/C(=C(/c1ccccc1)c1ccc(OCC[N+](C)(C)C)cc1)c1ccccc1,inactive
10,CCc1ccccc1OCC(=O)Nc1ccc(C)c(S(=O)(=O)N2CCCCCC2)c1,inactive
11,O=C1c2ccccc2C(=O)C1C(=O)C1CC1,inactive
12,CCN(c1ccccc1)S(=O)(=O)c1ccc(C(=O)Nc2ccccc2OC)cc1,inactive
13,CCn1ccnc1CN(C)C(=O)c1cc(COc2ccc(Cl)cc2OC)on1,inactive
14,O=C(/C=C/c1ccccc1)N/C(=C/c1ccccc1)C(=O)Nc1ccccc1O,inactive
15,CCC1=NN2C(=N)/C(=C/c3cc(C)n(-c4ccccc4)c3C)C(=O)N=C2S1,inactive
16,CSc1nnc(NC(=O)c2nc(S(=O)(=O)Cc3ccc(C)cc3)ncc2Cl)s1,1.16 µM (active)
17,COc1cccc(OC)c1C(=O)Nc1sc2c(c1C(N)=O)CCCC2,inactive
18,N#CCCN(C(=O)COC(=O)c1ccc2c(c1)OCCO2)c1ccccc1,inactive
19,CCN(c1ccccc1)S(=O)(=O)c1cc(C(=O)NCc2ccccn2)ccc1C,inactive
20,COCCn1c(C)cc(C(=O)CN2c3cccc4cccc(c34)S2(=O)=O)c1C,inactive
21,CC(=O)c1ccc(Oc2cc(C)nc(-n3nc(C)cc3C)n2)cc1,4.11 µM (active)
22,Cn1cccc1C(=O)OCC(=O)NCCc1ccccc1,inactive

row,SMILES,Potency
1,CN(C)S(=O)(=O)c1ccc(C(=O)NCC(C)(C)N2CCOCC2)cc1,inactive
2,Cc1ccc(N2C(=O)N3[C@@H]4c5ccccc5OC[C@@H]4[C@@H](c4ccccc4)[C@@]3(C)C2=O)cc1,inactive
3,Cc1nn(-c2ccccc2)c(C)c1C(=O)OCC(=O)NC(=O)NC1CCCCC1,inactive
4,COc1ccc2c(c1)C(SCC(=O)NCc1ccccc1)CC(C)(C)O2 (centres undefined),inactive
5,COc1ccc(S(=O)(=O)N2CCOC2CNC(=O)C(=O)NCc2ccncc2)cc1OC (centres undefined),inactive
6,CC(=O)Oc1ccc(N(C(C)=O)S(=O)(=O)c2ccc3ccccc3c2)cc1Br,13 µM (active)
7,COc1ccc(CCNC(=O)COC(=O)Cc2cccc(F)c2)cc1,inactive
8,COC(=O)c1c(NC(=O)CCCC(=O)O)sc2c1CCCCC2,inactive
9,COc1cccc(C(=O)OCC(=O)c2[nH]c(C)c(C(C)=O)c2C)c1,inactive
10,COc1ccccc1NS(=O)(=O)c1ccc(C)c(C(=O)NNC(=O)c2csc(N3CCOCC3)n2)c1,inactive
11,CCOc1ccc(N2C(=O)CC(N(O)c3ccccc3)C2=O)cc1 (centres undefined),inactive
12,COC(=O)C1CC2=C(CC(C)(C)CC2=O)N(c2ccccc2)C1=O (centres undefined),inactive
13,COc1ccc(S(=O)(=O)N2CCC(C(=O)NCc3ccco3)CC2)cc1C,inactive
14,Cc1ccc(N2C(=O)S/C(=C/c3cn(C)c4ccccc34)C2=O)cc1,inactive
15,CCC(=O)Nc1ccc(C(=O)Nc2ccc3c(c2)C(=O)N(CC2CCCO2)C3=O)cc1 (centres undefined),inactive
16,COC(=O)Nc1nc2ccc(Sc3ccccc3)cc2[nH]1,904 nM (active) and 1.16 µM (active)
17,CN(CCc1ccccc1)C(=O)c1cccc(NC(=O)Cc2ccc([N+](=O)[O-])cc2)c1,inactive
18,Cc1ccc(S(=O)(=O)Nc2ccc3c(c2)C(=O)N([C@H](C)CO)C[C@@H](C)[C@@H](CN(C)C(=O)Nc2cccc4ccccc24)O3)cc1,inactive
19,O=C(Nc1sc2c(c1C(=O)O)CCC2)c1ccccc1F,inactive
20,CC(C)c1cc(N=O)cc(C(C)C)c1O,inactive
21,CCCCCCCCCCOC(=O)Cn1c(COc2ccc(C)cc2)[n+](C)c2ccccc21,23.1 µM (active)
22,CCO/N=C(/C)c1c(O)cc(-c2ccccc2)n(-c2ccccc2)c1=O,14.6 µM (active)

row,SMILES,Potency
1,CCOC(=O)/C(C#N)=C/c1ccc(OCC(=O)Nc2ccccc2)c(OC)c1,inactive
2,O=C(Nc1ccccc1N1CCOCC1)c1ccncc1,inactive
3,Cc1nnc2n1N=C(c1ccccc1)CS2,inactive
4,CCN(CC)c1ccc(NC(=O)c2ccc(=O)[nH]c2)cc1S(=O)(=O)Nc1ccc(OC)cc1,inactive
5,CC(C)c1ccc2c(c1)c(SC(C)(C)C)c(CC(C)(C)C(=O)O)n2Cc1ccc(Cl)cc1,2.91 µM (active)
6,C=CC(=O)OCCOCCOCCOCCOC(=O)C=C,5.8 µM (active)
7,Cc1ccc(S(=O)(=O)Cc2cc(-c3ccc(Cl)cc3)no2)cc1,inactive
8,O=[N+]([O-])c1cccc(C=NN=Cc2ccccc2O)c1,inactive
9,CC(CC(=O)O)C(=O)c1ccc(Cl)c([N+](=O)[O-])c1 (centres undefined),inactive
10,Cc1occc1C(=O)Nc1cccc(S(=O)(=O)N2CCOCC2)c1,inactive
11,COc1ccc(Cn2c(=S)[nH]c3cc(C(=O)NCCCN4CCOCC4)ccc3c2=O)cc1,inactive
12,CCCC(O)(CCC)C(=O)NN(C(=O)CCl)c1cccc(C)c1,14.6 µM (active)
13,CCCn1c(C)cc(C(=O)COC(=O)c2c(C)nn(-c3ccccc3)c2C)c1C,9.2 µM (active)
14,CC(C)(C)OC(=O)C[C@H]1C/C=C\C[C@@H](CC(=O)N[C@H](CO)Cc2ccccc2)C(=O)NC[C@@H](c2ccccc2)OC1=O,inactive
15,CCc1ccc(CN(C)C(C)C(=O)Nc2ccc(S(=O)(=O)N3CCCC3)cc2)cc1 (centres undefined),inactive
16,Cc1c(CCC(=O)O)c(=O)oc2cc3occ(-c4ccccc4)c3cc12,inactive
17,COc1ccc(Br)cc1C(=O)NC(=S)Nc1cc(-c2nc3ccccc3[nH]2)ccc1C,inactive
18,COCCNC(=O)COc1ccc(N(C)S(=O)(=O)c2ccc3ccccc3c2)cc1,inactive
19,Cc1ccc(N2NC(=O)/C(=C/C=C/c3ccco3)C2=O)cc1C,23.1 µM (active)
20,O=C(NCCc1ccco1)c1ccc(OCc2cn3ccccc3n2)cc1,inactive

# Reference: PubChem BioAssay AID624296 (National Center for Advancing Translational Sciences (NCATS), 2012)
